Results from PubChem BioAssay (Tox21).
A number with no mark means an inactive call. Calls of active or inactive are those of the source. Calls come from the whole dose curve.

The compounds below were run against Acetylcholinesterase (Homo sapiens) (UniProt P22303) (assay: Acetylcholinesterase (AChE) small molecule antagonists: enzyme-based qHTS assay with human liver microsomes (AID 1347399; note: nearly all actives have a fitted effect of over 60% in size)). Details: Potency: qHTS inhibition; outcome: qHTS inhibition; series mostly up to 115 µM; activity change, negative = inhibition: at the top concentration.
Procedure, shortened: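 Recombinant human AChE (50 mU/mL in the enzyme mix) and human liver microsomes (0.25 mg/mL final) were preincubated with compound and NADPH (0.25 mg/mL final) for 30 min at 37 C. Acetylthiocholine/DTNB was then added; thiocholine was read colorimetrically after 10 min at room temperature.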
% is set by controls: 0 for no effect and ±100 for the full control effect.

Acetylcholinesterase (Homo sapiens), sequence (P22303 whole entry, looked up): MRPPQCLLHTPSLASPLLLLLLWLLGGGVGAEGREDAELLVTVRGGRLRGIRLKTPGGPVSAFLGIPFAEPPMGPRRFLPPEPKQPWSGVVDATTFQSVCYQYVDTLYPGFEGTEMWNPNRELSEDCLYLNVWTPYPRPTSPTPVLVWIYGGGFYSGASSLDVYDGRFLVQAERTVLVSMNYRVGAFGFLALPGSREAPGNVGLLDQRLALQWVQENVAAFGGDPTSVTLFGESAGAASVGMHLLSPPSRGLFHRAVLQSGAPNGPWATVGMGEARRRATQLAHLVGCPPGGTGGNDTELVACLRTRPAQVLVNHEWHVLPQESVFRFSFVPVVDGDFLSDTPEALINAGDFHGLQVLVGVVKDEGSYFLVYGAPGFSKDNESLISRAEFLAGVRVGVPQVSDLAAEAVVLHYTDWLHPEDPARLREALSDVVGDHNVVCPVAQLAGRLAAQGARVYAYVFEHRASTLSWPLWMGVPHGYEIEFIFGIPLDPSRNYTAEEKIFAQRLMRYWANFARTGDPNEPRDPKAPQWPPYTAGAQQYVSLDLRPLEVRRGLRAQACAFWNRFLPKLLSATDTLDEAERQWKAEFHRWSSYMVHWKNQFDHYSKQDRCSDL

Row | SMILES | activity change, negative = inhibition | Potency | outcome
1 | Cc1ccc2ccc(Cl)cc2n1 | 0.29% [at 53 µM] | – | –
2 | O[C@@H]([C@H](O)[C@H](O)CBr)[C@H](O)CBr | 2.58% | – | –
3 | CO[C@@]1(NC(=O)CSC[C@@H](N)C(=O)O)C(=O)N2C(C(=O)O)=C(CSc3nnnn3C)CS[C@@H]21 | 0.356% [at 53 µM] | – | –
4 | O=Cc1ccccc1[N+](=O)[O-] | -3.39% | – | –
5 | Cc1ccc(Nc2c(F)cccc2Cl)c(CC(=O)O)c1 | 0.143% [at 53 µM] | – | –
6 | COC(=O)CCCCC(CCSS/C(CCO)=C(\C)N(C=O)Cc1cnc(C)nc1N)SC(C)=O (stereo not given) | -0.168% [at 53 µM] | – | –
7 | CN(C)C(=O)Nc1ccc(Cl)c(Cl)c1 | – | inactive | –
8 | CCCc1ccc(OCC(=O)N2CCN(C(=O)COc3ccc(CCC)cc3OC)CC2)c(OC)c1 | -3.7% [at 53 µM] | – | –
9 | CC(C)(CO)C(O)C(=O)NCCCO (stereo not given) | -0.149% | – | –
10 | CCCCCCCCSCCO | -1.07% | – | –
11 | Cc1ccc(Cl)cc1N | -0.491% | – | –
12 | OC(Cn1cncn1)(Cn1cncn1)c1ccc(F)cc1F | – | inactive | –
13 | Cc1ccc(C=O)cc1 | 0.499% [at 53 µM] | – | –
14 | CCCc1ncc(C(=O)O)s1 | 5.85% [at 53 µM] | – | –
15 | O=S(=O)(O)c1ccc(Cl)cc1 | 0.458% | – | –
16 | c1ccc2c(c1)-c1cccc3c1c-2cc1ccccc13 | – | inactive | –
17 | CCCCCCCCCCCCCC(=O)OCC | 0.0904% | – | –
18 | CN=C(NC#N)Nc1ccc(C2=NNC(=O)CC2C)cc1 (stereo not given) | -1.3% [at 53 µM] | – | –
19 | CC[N+](CC)(CC(=O)Nc1c(C)cccc1C)Cc1ccccc1 (tested in a mixture with another compound) | -1.38% [at 53 µM] | – | –
20 | COC(C)(C)CCO | 0.142% | – | –

Row | SMILES | activity change, negative = inhibition | Potency | outcome
21 | CCCCOC(=O)C(C)OC(=O)CCC (stereo not given) | 3.37% | – | –
22 | NC(N)=Nc1nc(CSCC/C(N)=N/S(N)(=O)=O)cs1 | – | inactive | –
23 | O=C(O)CCNC(=O)c1ccccc1 | -0.084% [at 53 µM] | – | –
24 | CC(=O)/C=C/C1C(C)=CCCC1(C)C (stereo not given) | -0.65% | – | –
25 | N#CCC(=O)NN | 0.673% [at 53 µM] | – | –
26 | CC12CCCC=C1C(=O)OC2=O (stereo not given) | -0.679% | – | –
27 | CC(C)c1ccc(C(=O)N=C(N)N)cc1S(C)(=O)=O | – | – | inactive
28 | CO[Si](CCCn1c(=O)n(CCC[Si](OC)(OC)OC)c(=O)n(CCC[Si](OC)(OC)OC)c1=O)(OC)OC | 0.158% [at 53 µM] | – | –
29 | O=c1[nH]c(=O)c2[nH]c(=O)[nH]c2[nH]1 | 21.5% [at 10.5 µM] | – | –
30 | CCC(C)(C)c1ccc(CC(C)CN2C[C@@H](C)O[C@@H](C)C2)cc1 (stereo not given in full) | 0.147% [at 53 µM] | – | –
31 | COc1ccc(NC(C)=O)cc1N | – | inactive | –
32 | C=CC(=O)N1CCOCC1 | -0.0711% | – | –
33 | CC1=CC(=O)CCC1 | -0.149% | – | –
34 | CCN(CCO)c1cccc(C)c1 | 0.157% | – | –
35 | CCCCCCCCCCCC(=O)OCC(O)CO (stereo not given) | 1.41% | – | –
36 | ON=C1CCCCC1 | – | inactive | –
37 | CC(C)OC(=O)CCC(=O)OC(C)C | -2.14% | – | –
38 | CNC(=O)N(c1ccccc1)c1ccccc1 | 0% | – | –
39 | O[Si](c1ccccc1)(c1ccccc1)c1ccccc1 | 5.27% | – | –
40 | CC(C)=CCC/C(C)=C/CC/C(C)=C/CO | -0.153% | – | –
